Laboratory results: the supplement of paper PMC8047044

The compounds below were run on Neuro-2a (assay: neurite formation score, plate-normalized to DMSO control mean 5.04 (score (0-8 scale)); higher = more or longer neurites). Conditions: 1 µM.
Procedure: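 Neuro-2a mouse neuroblastoma cells in PLL-coated 96-well plates were pre-treated for 1 h in DMEM(+) with each kinase inhibitor at 1 µM, then switched to serum-free DMEM(-) with inhibitor to induce neurite outgrowth and fixed about 2-3 h later. Three blinded observers scored neurite formation from 0 (no neurites) to 8 (long neurites on almost all cells).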

Row | Compound | neurite formation score
1 | O=C1NC(=NCc2cccs2)S/C1=C\c1ccc2ncccc2c1 | 5.63
2 | CNC(=O)c1cc(Oc2ccc(NC(=O)Nc3ccc(Cl)c(C(F)(F)F)c3)c(F)c2)ccn1 [Regorafenib monohydrate] | 4.69
3 | COc1ccc(CNC(=O)Nc2ncc([N+](=O)[O-])s2)cc1 | 4.91
4 | COc1cc2nccc(Oc3ccc(NC(=O)Nc4ccc(F)cc4F)c(F)c3)c2cc1OC | 5.24
5 | Cc1nc(NC(=O)N2CCC[C@H]2C(N)=O)sc1-c1ccnc(C(C)(C)C(F)(F)F)c1 | 5.24
6 | CCCS(=O)(=O)Nc1ccc(F)c(C(=O)c2c[nH]c3ncc(-c4ccc(Cl)cc4)cc23)c1F [Vemurafenib (PLX4032, RG7204)] | 3.91
7 | COc1cc2ncnc(Nc3ccc(O)cc3)c2cc1OC | 5.02
8 | C=CCc1ccc(O)c(-c2ccc(O)c(CC=C)c2)c1 [Honokiol] | 4.47
9 | N#CC(=C(/N)Sc1ccccc1N)/C(C#N)=C(\N)Sc1ccccc1N | 4.57
10 | C=CC(=O)Nc1cccc(Oc2nc(Nc3ccc(N4CCN(C)CC4)cc3OC)ncc2Cl)c1 | 4.24
11 | Cc1cc([C@@H](C)Nc2ccccc2C(=O)O)c2nc(N3CCOCC3)cc(=O)n2c1 | 4.57
12 | O=C(NC[C@H](O)CO)c1ccncc1Nc1ccc(I)cc1F | 3.9
13 | C[C@H]1Oc2cc(cnc2N)-c2c(nn(C)c2C#N)CN(C)C(=O)c2ccc(F)cc21 | 4.21
14 | CNC(=O)c1cc(COc2nnc(Nc3ccc(Cl)cc3)c3ccoc23)ccn1 [Telatinib (BAY 57-9352)] | 4.96
15 | C=CC(=O)Nc1cccc(Nc2nc(Nc3ccc(N4CCN(C(C)=O)CC4)cc3OC)ncc2C(F)(F)F)c1 | 4.24
16 | CCS(=O)(=O)c1cccc(-c2cc(C(=O)NC3CCN(C)CC3)c(C)c3[nH]c4ncc(C)cc4c23)c1 | 2.69
17 | Cc1cc(O)c2c(c1)C(=O)c1cccc(O)c1C2=O [Chrysophanol] | 4.8
18 | O=c1ncn2nc(Sc3ccc(F)cc3F)ccc2c1-c1c(Cl)cccc1Cl | 4.29
19 | CN(c1ccccc1CNc1nc(Nc2ccc3c(c2)CC(=O)N3)ncc1C(F)(F)F)S(C)(=O)=O | 4.29
20 | c1cncc(CN2CCC(n3ncc4c(N5CCOCC5)nc(-c5ccc6[nH]ccc6c5)nc43)CC2)c1 | 1.54
21 | COc1cc2ncnc(Sc3nnc(C)s3)c2cc1OC | 4.96
22 | CN([C@@H](Cc1ccc(OS(=O)(=O)c2cccc3cnccc23)cc1)C(=O)N1CCN(c2ccccc2)CC1)S(=O)(=O)c1cccc2cnccc12 | 2.9
23 | Cc1ccc(C(=O)Nc2ccc(CN3CCN(C)CC3)c(C(F)(F)F)c2)cc1C#Cc1cnc2cccnn12 | 1.24
24 | NC1(Cc2ccc(Cl)cc2)CCN(c2ncnc3[nH]ccc23)CC1 | 5.63
25 | C[C@H](NC(=O)/C(C#N)=C/c1cccc(Br)n1)c1ccccc1 | 4.36
26 | C[C@]1(O)C[C@@H](c2nc(-c3ccc4ccc(-c5ccccc5)nc4c3)c3c(N)nccn32)C1 [Linsitinib] | 4.9
27 | O=C(NCCCNc1nc(Nc2cccc(CN3CCOCC3)c2)ncc1C1CC1)C1CCC1 | 5.02
28 | COc1cc2ncnc(Oc3cccc(NC(=O)Nc4cc(C(C)(C)C(F)(F)F)on4)c3)c2cc1OC | 5.24
29 | CNC(=O)c1ccc(C)c(-n2c(C)cc(OCc3ccc(F)cc3F)c(Br)c2=O)c1 | 3.57
